Assay results as given in PubChem BioAssay AID1159580 (chemical genetic matrix, 2015).
“And” between values parts separate entries of the source, which are not always exact repeats. Identical values can stand only once. The whole screen tested about 5,500 compounds, of which about 2,000 (36%) were called active. Roughly 18% stayed inconclusive and do not appear here. This is one part of the list. Values without a mark were called inactive. Rule as the data show it: active = normalized growth mostly below about 0.91 (no sharp cut-off); inconclusive = no clear call, values can overlap the other calls; inactive = mostly above about 0.92.

Experiment: chemical genetic growth profiling, strain panel (AID 1159580);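 also: tested at 20 µM; growth read once vehicle control cultures reached saturation at 30 °C; 1 = growth at the plate median or of vehicle wells; lower values mean less growth of the strain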
Conditions: growth OD

COc1cccc(-c2cc(=O)c3cc(OC)ccc3o2)c1
normalized growth (S. cerevisiae deletion strains, locus YAL013W, strain DEP1, stronger effect = lower value): 0.993
normalized growth (S. cerevisiae deletion strains, locus YBR021W, strain FUR4, stronger effect = lower value): 0.816 (active)
normalized growth (S. cerevisiae deletion strains, locus YBR229C, strain ROT2, stronger effect = lower value): 0.992
normalized growth (S. cerevisiae deletion strains, locus YCL029C, strain bik1, stronger effect = lower value): 1.1 [resistant] (active)
normalized growth (S. cerevisiae deletion strains, locus YDL035C, strain GPR1, stronger effect = lower value): 0.98
normalized growth (S. cerevisiae deletion strains, locus YDL074C, strain BRE1, stronger effect = lower value): 0.914
normalized growth (S. cerevisiae deletion strains, locus YDL101C, strain DUN1, stronger effect = lower value): 0.983
normalized growth (S. cerevisiae deletion strains, locus YDL134C, strain PPH21, stronger effect = lower value): 0.95
normalized growth (S. cerevisiae deletion strains, locus YDL185W, strain tfp1, stronger effect = lower value): 1.09
normalized growth (S. cerevisiae deletion strains, locus YDL192W, strain arf1, stronger effect = lower value): 1.04
normalized growth (S. cerevisiae deletion strains, locus YDR101C, strain arx1, stronger effect = lower value): 1.13 [resistant] (active)
normalized growth (S. cerevisiae deletion strains, locus YDR150W, strain NUM1, stronger effect = lower value): 1
normalized growth (S. cerevisiae deletion strains, locus YDR162C, strain NBP2, stronger effect = lower value): 0.968
normalized growth (S. cerevisiae deletion strains, locus YDR318W, strain mcm21, stronger effect = lower value): 1.05
normalized growth (S. cerevisiae deletion strains, locus YDR388W, stronger effect = lower value): 1.03
normalized growth (S. cerevisiae deletion strains, locus YDR502C, strain sam2, stronger effect = lower value): 1.14 [resistant] (active)
normalized growth (S. cerevisiae deletion strains, locus YEL061C, strain CIN8, stronger effect = lower value): 0.979
normalized growth (S. cerevisiae deletion strains, locus YER155C, strain BEM2, stronger effect = lower value): 1.07
normalized growth (S. cerevisiae deletion strains, locus YER167W, strain BCK2, stronger effect = lower value): 0.993
normalized growth (S. cerevisiae deletion strains, locus YGL078C, strain dbp3, stronger effect = lower value): 1.07
normalized growth (S. cerevisiae deletion strains, locus YGL086W, strain mad1, stronger effect = lower value): 1
normalized growth (S. cerevisiae deletion strains, locus YGL248W, strain PDE1, stronger effect = lower value): 0.944
normalized growth (S. cerevisiae deletion strains, locus YGR135W, strain pre9, stronger effect = lower value): 1.07
normalized growth (S. cerevisiae deletion strains, locus YGR229C, strain SMI1, stronger effect = lower value): 0.858
normalized growth (S. cerevisiae deletion strains, locus YGR252W, strain gcn5, stronger effect = lower value): 0.981
normalized growth (S. cerevisiae deletion strains, locus YHR030C, strain SLT2, stronger effect = lower value): 0.958 and 0.966
normalized growth (S. cerevisiae deletion strains, locus YHR079C, strain IRE1 (second series), stronger effect = lower value): 0.987
normalized growth (S. cerevisiae deletion strains, locus YHR079C, strain IRE1, stronger effect = lower value): 0.967
normalized growth (S. cerevisiae deletion strains, locus YHR094C, strain hxt1, stronger effect = lower value): 1.18 [resistant] (active)
normalized growth (S. cerevisiae deletion strains, locus YHR129C, strain ARP1, stronger effect = lower value): 0.98
normalized growth (S. cerevisiae deletion strains, locus YHR200W, strain rpn10, stronger effect = lower value): 1.14 [resistant] (active)
normalized growth (S. cerevisiae deletion strains, locus YIL066C, strain RNR3, stronger effect = lower value): 0.94
normalized growth (S. cerevisiae deletion strains, locus YIL073C, strain SPO22, stronger effect = lower value): 0.945
normalized growth (S. cerevisiae deletion strains, locus YIL125W, strain kgd1, stronger effect = lower value): 1.05
normalized growth (S. cerevisiae deletion strains, locus YIR030C, strain dcg1, stronger effect = lower value): 1.12 [resistant] (active)
normalized growth (S. cerevisiae deletion strains, locus YJL095W, strain BCK1, stronger effect = lower value): 0.857 and 0.963
normalized growth (S. cerevisiae deletion strains, locus YJL134W, strain LCB3, stronger effect = lower value): 1.01
normalized growth (S. cerevisiae deletion strains, locus YJL168C, strain set2, stronger effect = lower value): 1.1 [resistant] (active)
normalized growth (S. cerevisiae deletion strains, locus YJL187C, strain SWE1 (second series), stronger effect = lower value): 0.954
normalized growth (S. cerevisiae deletion strains, locus YJR043C, strain POL32, stronger effect = lower value): 0.93
normalized growth (S. cerevisiae deletion strains, locus YJR066W, strain TOR1, stronger effect = lower value): 0.916
normalized growth (S. cerevisiae deletion strains, locus YJR075W, strain HOC1, stronger effect = lower value): 0.959
normalized growth (S. cerevisiae deletion strains, locus YKL009W, strain mrt4, stronger effect = lower value): 0.713 (active)
normalized growth (S. cerevisiae deletion strains, locus YKL068W, stronger effect = lower value): 1.02
normalized growth (S. cerevisiae deletion strains, locus YKL085W, strain MDH1 (second series), stronger effect = lower value): 1.03
normalized growth (S. cerevisiae deletion strains, locus YKL085W, strain MDH1, stronger effect = lower value): 1.03
normalized growth (S. cerevisiae deletion strains, locus YKL190W, strain CNB1, stronger effect = lower value): 1.01
normalized growth (S. cerevisiae deletion strains, locus YKR001C, strain vps1, stronger effect = lower value): 0.998
normalized growth (S. cerevisiae deletion strains, locus YLR039C, strain RIC1, stronger effect = lower value): 0.995
normalized growth (S. cerevisiae deletion strains, locus YLR058C, strain SHM2, stronger effect = lower value): 0.968
normalized growth (S. cerevisiae deletion strains, locus YLR102C, strain apc9, stronger effect = lower value): 1.03
normalized growth (S. cerevisiae deletion strains, locus YLR113W, strain HOG1, stronger effect = lower value): 0.983
normalized growth (S. cerevisiae deletion strains, locus YLR262C, strain YPT6, stronger effect = lower value): 1.06
normalized growth (S. cerevisiae deletion strains, locus YLR268W, strain sec22, stronger effect = lower value): 1.07
normalized growth (S. cerevisiae deletion strains, locus YLR330W, strain CHS5, stronger effect = lower value): 0.952
normalized growth (S. cerevisiae deletion strains, locus YLR342W, strain FKS1 (second series), stronger effect = lower value): 0.891
normalized growth (S. cerevisiae deletion strains, locus YLR371W, strain rom2, stronger effect = lower value): 1.11 [resistant] (active)
normalized growth (S. cerevisiae deletion strains, locus YLR418C, strain cdc73, stronger effect = lower value): 0.895
normalized growth (S. cerevisiae deletion strains, locus YML016C, strain PPZ1, stronger effect = lower value): 0.987
normalized growth (S. cerevisiae deletion strains, locus YML032C, strain rad52, stronger effect = lower value): 0.934
normalized growth (S. cerevisiae deletion strains, locus YML124C, strain tub3, stronger effect = lower value): 1.04
normalized growth (S. cerevisiae deletion strains, locus YMR078C, strain ctf18, stronger effect = lower value): 1.06
normalized growth (S. cerevisiae deletion strains, locus YMR223W, strain ubp8, stronger effect = lower value): 1.09
normalized growth (S. cerevisiae deletion strains, locus YMR263W, strain SAP30, stronger effect = lower value): 0.935
normalized growth (S. cerevisiae deletion strains, locus YMR307W, strain GAS1, stronger effect = lower value): 0.969
normalized growth (S. cerevisiae deletion strains, locus YNL067W, strain RPL9B, stronger effect = lower value): 0.946
normalized growth (S. cerevisiae deletion strains, locus YNL128W, strain TEP1, stronger effect = lower value): 0.99
normalized growth (S. cerevisiae deletion strains, locus YNL183C, strain NPR1, stronger effect = lower value): 0.96
normalized growth (S. cerevisiae deletion strains, locus YNL233W, strain BNI4, stronger effect = lower value): 0.889
normalized growth (S. cerevisiae deletion strains, locus YNL250W, strain rad50, stronger effect = lower value): 1.05
normalized growth (S. cerevisiae deletion strains, locus YNL271C, strain bni1, stronger effect = lower value): 1.17 [resistant] (active)
normalized growth (S. cerevisiae deletion strains, locus YNL298W, strain CLA4, stronger effect = lower value): 0.992
normalized growth (S. cerevisiae deletion strains, locus YNL307C, strain MCK1, stronger effect = lower value): 1.14 [resistant] (active)
normalized growth (S. cerevisiae deletion strains, locus YNL322C, strain KRE1, stronger effect = lower value): 0.999
normalized growth (S. cerevisiae deletion strains, locus YNR052C, strain pop2, stronger effect = lower value): 1.03
normalized growth (S. cerevisiae deletion strains, locus YOL006C, strain TOP1, stronger effect = lower value): 0.723
normalized growth (S. cerevisiae deletion strains, locus YOL012C, strain htz1): 0.822
normalized growth (S. cerevisiae deletion strains, locus YOL147C, strain pex11, stronger effect = lower value): 0.969
normalized growth (S. cerevisiae deletion strains, locus YOR061W, strain CKA2, stronger effect = lower value): 1
normalized growth (S. cerevisiae deletion strains, locus YOR069W, strain VPS5, stronger effect = lower value): 1
normalized growth (S. cerevisiae deletion strains, locus YOR136W, strain idh2, stronger effect = lower value): 1.18 [resistant] (active)
normalized growth (S. cerevisiae deletion strains, locus YOR184W, strain ser1, stronger effect = lower value): 1.14 [resistant] (active)
normalized growth (S. cerevisiae deletion strains, locus YOR231W, strain MKK1, stronger effect = lower value): 0.977
normalized growth (S. cerevisiae deletion strains, locus YOR316C, strain cot1, stronger effect = lower value): 1.12 [resistant] (active)
normalized growth (S. cerevisiae deletion strains, locus YPL256C, strain CLN2, stronger effect = lower value): 0.982
normalized growth (S. cerevisiae deletion strains, locus YPR119W, strain clb2, stronger effect = lower value): 1.11 [resistant] (active)
normalized growth (S. cerevisiae deletion strains, locus YPR141C, strain kar3, stronger effect = lower value): 1.07
normalized growth (S. cerevisiae deletion strains, locus YPR163C, strain tif3, stronger effect = lower value): 1.07
normalized growth (S. cerevisiae deletion strains, locus YPR167C, strain met16, stronger effect = lower value): 1.08 [resistant] (active)
normalized growth (S. cerevisiae deletion strains, strain wtn01, stronger effect = lower value): 1.09
normalized growth (S. cerevisiae strains, strain wild type, stronger effect = lower value): 0.972
